ELG1 DNA repair: blocks ELG1-dependent DNA repair in HEK293T cells; HEK293T ELG1-luciferase reporter, luminescence, 16 h; DNA damage induced by 5-fluorouridine; Potency, µM (series often up to 46.1 µM), for inactives: at the top dose activity change, negative = inhibition, hits mostly inhibitors; actives 2.3% (n = 330,000); note: % is set by controls: 0 for no effect and ±100 for the full control effect; nearly all actives have a fitted effect of over 55% in size
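Reporter activity after DNA damage by 5-fluorouridine is monitored. Compound-treated cells incubate 16 hr at 37 °C, then ONE-Glo is added for 30 min before luminescence reading.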
ELG1 genotoxic: genotoxicity induction in ELG1-luciferase HEK293T cells | HEK293T ELG1-luciferase reporter, luminescence, 16 h | Potency, µM (doses to about 46 µM), inactives show at the highest dose activity change, positive = activation, most hits filed as activators | actives 1.3% (n = 330,000); note: % of control where 0% means no effect; nearly all actives have a fitted effect of over 60% in size
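DMSO vehicle served as control against compound-treated ELG1-luciferase HEK293T cells; exposure lasted 16 hr at 37 °C and 5% CO2, followed by ONE-Glo luminescence detection after 30 min.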
NPC1 prom act: activates the NPC1 promoter; Huh7 NPC1 promoter luciferase reporter, 24 h; Potency, µM (titrated, usually from 9.22 µM), without a hit: at the top dose activation, hits mostly activators; actives 2.4% (n = 320,000); AID 485313; note: % of control where 0% means no effect; nearly all actives have a fitted effect of over 60% in size
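Huh7 reporter cells (NPC1 promoter driving luciferase) are dosed with compound for 24 h at 37 °C, 5% CO2; luciferase detection reagent is then added and luminescence measured after 10 min at ambient temperature.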
SMN2 splice enh: increases expression of the SMN2 splice variant. HEK293 SMN2-luciferase splicing reporter, luminescence, 30-36 h. Potency, µM (series often up to 46.1 µM), without a hit: at the highest dose activity change, positive = activation, most hits filed as activators. actives 2.8% (n = 210,000). AID 1458; note: % of control where 0% means no effect; nearly all actives have a fitted effect of over 55% in size
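HEK293 cells carry an SMN2 […]–luciferase reporter in which exon 7 inclusion puts luciferase in frame. Cells were plated 10-12 h before compound addition, then incubated 30-36 h at 37C. ONE-Glo luminescence was read; sodium butyrate at 4.5 mM final served as control.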
Rab9 promoter act: activators of Rab9 promoter. Huh7 Rab9 promoter-luciferase reporter, luminescence, 24 h. Potency, µM (series often up to 9.22 µM), for the others: at the top dose activation, negative = inhibition, usual class: activators. actives 2.8% (n = 320,000); note: % of control where 0% means no effect; nearly all actives have a fitted effect of over 60% in size
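Quantitative HTS format; Huh7 Rab9-luciferase reporter cells (1500/well) receive compound 2 h post-plating, incubate 24 h at 37 °C, then get luciferase reagent for 10 min before luminescence reading.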
FLuc counter: inhibits or activates purified firefly luciferase, miR-21 counter-screen. Potency, µM (series often up to 57.5 µM), without a hit: top-dose activity change, negative = inhibition, hits mostly inhibitors. purified FLuc, Km substrates, luminescence inhibition. actives 6.9% (n = 360,000). P08659;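 note: plate controls were vehicle for no effect and reference inhibitor for full effect; nearly all actives have a fitted effect of over 55% in size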
Target sequence (P08659 whole entry, looked up): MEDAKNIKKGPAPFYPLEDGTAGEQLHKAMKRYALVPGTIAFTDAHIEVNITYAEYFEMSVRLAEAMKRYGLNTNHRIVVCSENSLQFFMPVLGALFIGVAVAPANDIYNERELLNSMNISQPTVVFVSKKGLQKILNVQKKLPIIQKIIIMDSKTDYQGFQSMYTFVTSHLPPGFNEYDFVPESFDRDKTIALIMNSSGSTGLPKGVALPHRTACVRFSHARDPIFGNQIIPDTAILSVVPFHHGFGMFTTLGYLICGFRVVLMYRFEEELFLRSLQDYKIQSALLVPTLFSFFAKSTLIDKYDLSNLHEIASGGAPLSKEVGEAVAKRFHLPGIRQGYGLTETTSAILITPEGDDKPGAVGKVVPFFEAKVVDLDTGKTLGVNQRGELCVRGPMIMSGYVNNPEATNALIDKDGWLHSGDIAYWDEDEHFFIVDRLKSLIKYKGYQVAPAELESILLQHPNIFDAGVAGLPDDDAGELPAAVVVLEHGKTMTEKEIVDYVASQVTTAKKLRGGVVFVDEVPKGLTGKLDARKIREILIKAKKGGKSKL
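Purified P. pyralis luciferase, 10 nM final, with Km-level 10 uM D-luciferin and 10 uM ATP in 50 mM Tris acetate pH 7.5, 10 mM Mg acetate, 0.01% Tween-20, 0.05% BSA; 6-point qHTS titration about 60 µM downward; luminescence read.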
The depositor's hits bear a star; ? = inconclusive; / = no result shown; ! = not confirmed by another sample; [ ] = remark or other dose. This is a sample that favours compounds with a hit; in the whole collection about 9.2% have one here. Calls come from the whole dose curve; as a rule, active = well fitted curve in the direction sought with a large enough effect; inconclusive = small, poorly fitted or top-dose-only effect, or another doubt; inactive = no such curve, though single readings can be large; an effect the other way counts as inactive or inconclusive. Potency is the fitted concentration of half-maximal effect.

SMILES	ELG1 DNA repair	ELG1 genotoxic	NPC1 prom act	SMN2 splice enh	Rab9 promoter act	FLuc counter
COc1ccc(/C=C/C(=O)c2ccccn2)cc1	?	?	4µM*	8%	0.89µM*	0.38µM*
CCOc1ccc(N2CC(C(=O)Nc3cc(S(=O)(=O)N4CCCCC4)ccc3C)CC2=O)cc1 (stereo not given)	-21%	-2%	/	/	/	/
O=C1C2C3C=CC(C3)C2C(=O)N1c1nc2ccccc2s1 (stereo not given)	28%	0%	2%	-16%	-5%	19µM*
Cc1[nH]n(-c2ccccc2)c(=O)c1N=Nc1ccc2c(c1)OCO2	?	9%	?	18µM*	?	6µM*
COc1cc(/C=C(\C#N)c2nc3ccc(C)cc3[nH]2)cc([N+](=O)[O-])c1O	?	?	15%	?	?	3.8µM*
CSCCNC(=O)c1cccc(Cl)c1	17%	0%	-2%	-10%	-1%	1%
COc1ccc(C(=O)Nc2nc(N)n(-c3ccccc3)n2)cc1	?	15%	4%	2%	4%	17µM*
CCOc1ccc(NS(=O)(=O)c2ccc3[nH]cc(C(=O)NCC4CCCO4)c(=O)c3c2)cc1 (stereo not given)	-5%	3%	?	1%	-3%	27µM*!
Cc1cccc(C(=O)Nc2sc3c(c2C(=O)O)CCCC3)c1	?	0%	23%	15%	28%	15µM*
Cc1cc(C)c(C(=O)COC(=O)CCn2c(C)csc2=O)cc1C	?	10%	16%	/	?	4.8µM*
O=C(NCc1ccccc1)c1ccccc1-c1nc2ccccc2[nH]1	19%	0%	-4%	-25%	5%	-3%
CC1CCCCN1Cc1c(O)ccc2c(=O)c(-c3ccccc3Cl)c(C(F)(F)F)oc12 (stereo not given)	/	/	/	-13%	/	-3%
Cc1ccc(-n2c(SCC(=O)Nc3ccc4c(c3)OCO4)nc3c([nH]c4ccccc43)c2=O)cc1	/	/	/	/	/	-10%
CC(=O)c1ccc(NC(=O)c2ccc(N3CCCC3=O)cc2)cc1	?	2%	1%	/	-1%	-12%
COC(=O)c1c(NC(=O)c2nc3ccccc3s2)sc2c1CCN(C(C)=O)C2	?	-1%	-2%	-7%	18%	?
CC(C)N(C(=O)CSc1nc2ccccc2n1Cc1ccc(F)cc1)C(C)C	18µM*	-13%	1%	-42%	-7%	0%
c1ccc(-c2cc3ncccc3cn2)cc1	?	?	?	/	-4%	?
O=S(=O)(c1ccc(C(F)(F)F)cc1)N1CCN(CCc2ccccc2)CC1	?	-1%	-1%	/	2%	0%
COc1ccc(Cc2nc3ccc(C(=O)NCC(C)(C)OC)cc3o2)cc1	?	?	3.5µM*	/	3.5µM*	19µM*
COC(CNC(=O)C1CCCN1C(=O)OCc1ccccc1)OC (stereo not given)	8%	0%	-5%	-3%	2%	-3%
O=C(CSc1ccc(Cl)cc1)N1CCOCC1	?	10%	2%	6%	25%	3%[2.3 µM]
C=CCOn1c(C)c(C(C)=O)c2c3no[n+]([O-])c3ccc21	?	-12%	1%	0%	-5%	0%
CCOC(=O)c1c(C)[nH]c(C(=O)OCC(=O)N(CC(C)C)C2CCS(=O)(=O)C2)c1C (stereo not given)	19%	0%	-2%	/	-8%	2%
C=C(C)C(=O)N1CC2(CC(c3cccc(NC(=O)COc4ccc(Cl)cc4)c3)=NO2)C[C@@H]1C(N)=O (stereo not given in full)	-26%	-5%	1%	/	-7%	12µM*
CCCNC(=O)NNC(=O)c1cc(-c2ccc3c(c2)OCO3)nc2ccccc12	14%	0%	1%	/	-7%	13µM*
CNc1sc(C(=O)c2ccc(F)cc2)c(N)c1-c1nc2ccccc2s1	?	?	17%	-13%	-5%	?
Cc1sc(NC(=O)c2ccccc2)c(C#N)c1-c1ccccc1	?	?	2.8µM*	8.9µM*	1.6µM*	2.4µM*
COc1ccc(-c2cnnc(N/N=C/c3ccc(-c4ccc([N+](=O)[O-])cc4)o3)n2)cc1	?	-4%	-31%	-8%	-40%	-8%
CCOc1ccc(C(CC(=O)O)NC(=O)COc2ccccc2OC)cc1OC (stereo not given)	21%	2%	-2%	22µM*	-6%	-7%

Assay outcomes deposited in PubChem BioAssay by National Center for Advancing Translational Sciences (NCATS).
